Not all results are given here. The true hit rate is not given.
B1: il2ra_site2_2erj_sap_27_mot_HHH_b1_06697_000000025_0001_41_54_H_._HHH_b2_06097_0001_0000200013_0000001_0_0001 (protein)
chain: SSSSDKLRELYKLAVELMRLVAEGDEERFEEVAEEVRKLVEELDSRTAREILEALERKIKSSSSS
B2: il2ra_site2_3nfp_sap_22_mot_ems_3hM_1278_af2_000000151_0001_43_60_H_._HHH_b2_04893_0001_0000100005_0000001_0_0001 (protein)
chain: SSSSSEELEELIEQARELLEEGDKYEAAQVVLRASRLALELNDPEAARRILELFEEIQRTSSSSS
B3: il2ra_site2_3nfp_sap_18_mot_7f6a3539c8daa08639e4cdbcc6f77908_0001_af2_000000032_0001_16_31_H_._HHH_b1_04314_af2_0001_0000300027_0000001_0_0001 (protein)
chain: SSSSDKSEEYLRIALELLEEAIKAGDEEAARSHLEVAKAAAESHNDEEVEERLEELEELLSSSSS
B4: il2ra_site2_2erj_sap_12_mot_HHH_b1_05666_000000037_0001_42_55_H_._HHH_b2_06677_0001_0000400020_0000001_0_0001 (protein)
chain: SSSSDERLHELYKLANELLRLEFEGDEERIEELLQRVRELAEELKSDAARELVERVEKKLSSSSS
B5: il2ra_site1_1z92_normal_mot_HHH_b2_05027_000000150_0001_42_56_H_._HHH_b2_03014_0001_0000400026_0000001_0 (protein)
chain: SSSSSSSEEWLEELVELVIKRSDDPEEQEELRRLLEELREEGDPELWLELAQLLIEIASSSSSSS
B6: il2ra_site1_3nfp_sap_17_mot_HHH_b1_06312_000000077_0001_1_18_H_._HHH_b1_02603_af2_0001_0000500014_0000001_0_0001_af2pred_0001_af2pred_1 (protein)
chain: SSSSDVEEFLEEIKEELREALEKGDARLAARIFKEASKKLREKGNPELAEELYEFLRKLISSSSS
B7: il2ra_site2_2erj_sap_25_mot_HHH_b1_02841_000000060_0001_43_57_H_._HHH_b1_02445_af2_0001_0000300014_0000001_0_0001 (protein)
chain: SSSSDTEERVEEVLEEARKAYEEGDLHEVYRLAVEAMRIASENNDQEALELVLRFIEELSSSSSS
B8: il2ra_site1_2b5i_sap_8_mot_HHH_b1_04517_000000040_0001_39_52_H_._HHH_b2_05314_0001_0000400027_0000001_0_0001_af2pred_dldesign_0_af2pred (protein)
chain: SSSDPKALAETAAAIVEELEEKYNLNLEQSAVLERLAVELVWKGVSPEEIRRRLEALAKELSSSS
B9: il2ra_site1_1z92_normal_mot_01209686ea234b34325f918445e6eade_0001_af2_000000154_0001_18_33_H_._HHH_b1_01021_0001_0000100004_0000001_0_af2pred_0001_1_af2pred_swa … (protein)
chain: SSSSSDELEEFIEELVKELGLDEEAKETLERLLEKLQEQGVSERAIRRALERMARRMRGSSSSSS
B10: il2ra_site2_3nfp_sap_11_mot_HHH_b1_00882_af2_000000293_0001_1_18_H_._HHH_b1_01194_af2_0001_0000300012_0000001_0_0001 (protein)
chain: SSSSSSSLYELLQEAVEAAKNGNPEEAKEILEQALEEAREAGDEEAEHFIEWFIKAVRSSSSSSS

target: il2ra, P01589; assay: yeast display titration
Sequence (P01589 whole entry): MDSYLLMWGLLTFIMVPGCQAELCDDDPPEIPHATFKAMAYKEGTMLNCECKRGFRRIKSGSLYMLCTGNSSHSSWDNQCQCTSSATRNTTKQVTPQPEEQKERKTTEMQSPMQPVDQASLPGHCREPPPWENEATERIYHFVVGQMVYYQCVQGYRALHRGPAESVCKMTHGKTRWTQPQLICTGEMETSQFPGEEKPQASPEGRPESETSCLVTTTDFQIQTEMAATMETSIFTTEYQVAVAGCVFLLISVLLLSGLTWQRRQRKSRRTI

Apparent Kd, inactive:
B1 no binding seen, B2 no binding seen, B3 no binding seen, B4 no binding seen, B5 no binding seen, B6 no binding seen, B7 no binding seen, B8 no binding seen, B9 no binding seen, B10 no binding seen

Source: PMC10163288
